An excerpt weighted towards active compounds, which were near 6.2% of everything screened.
HT1080 IDH1KD tx: qHTS for induction of synthetic lethality in tumor cells producing 2HG: qHTS for the HT-1080-IDH1KD cell line; HT-1080 IDH1 knockdown viability, ATP luminescence, 48 h; Potency, µM (titrated, usually from 46.1 µM), inactives show at the top dose activity, negative = toxicity, usual class: cytotoxic; 360,000 compounds, 2% hits; AID 686971, 2013;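 further: 0% = DMSO wells and -100% = cell-free medium wells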
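In this qHTS, HT-1080 cells depleted of IDH1 are exposed for 48 h at 37 °C to compound titrations. Toxicity is scored from CellTiter-Glo luminescence, with DMSO as full viability and medium alone as none.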
ATXN2 expr inh: Primary qHTS for Inhibitors of ATXN expression; Potency, µM (doses to about 57 µM), for inactives: at the highest dose activity change, negative = inhibition, usual class: inhibitors; HEK-293 ATXN2-luciferase reporter, luminescence, 24 h; 360,000 compounds, 0.72% hits; further: on the % scale 0 is the no-effect control and ±100 the full control effect; nearly all actives have a fitted effect of over 55% in size
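qHTS (up to 57 uM final) was run with 24 h compound exposure of reporter cells at 37 °C. Each well was multiplexed: SteadyGlo luminescence measured ATXN2-luciferase expression after a fluorogenic Gly-Phe-AFC viability readout (25 uM final).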
KB-3-1 tox: qHTS assay for MDR1-selective chemotherapeutics: Primary screen using the parental adenocarcinoma cell KB-3-1. 400,000 compounds, 1.4% hits. AID 1347075, 2019. KB-3-1 viability, CellTiter-Glo ATP luminescence, 72 h. Potency, µM (doses to about 46.1 µM), actives largely listed as cytotoxic; further: on the % scale 0 is the no-effect control and ±100 the full control effect; nearly all actives have a fitted effect of over 60% in size
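Here the drug-naive KB-3-1 line serves as comparator for MDR sub-line selectivity; cells received compound titrations, 72 h at 37 °C, then CellTiter-Glo readout.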
S2 tox: Viability Counterscreen for Primary qHTS for Inhibitors of ATXN expression | S2 cells (HEK-293 line with an ATXN2-luciferase reporter) viability, CellTiter-Fluor protease fluorescence, 24 h | Potency, µM (top dose mostly 56.7 µM), usual class: cytotoxic | 400,000 compounds, 0.49% hits; further: nearly all actives have a fitted effect of over 40% in size
HT1080-NT tox: qHTS for induction of synthetic lethality in tumor cells producing 2HG: qHTS for the HT-1080-NT fibrosarcoma cell line; HT-1080-NT fibrosarcoma viability, CellTiter-Glo ATP luminescence, 48 h; Potency, µM (series often up to 46.1 µM), inactives show at the top dose activity, negative = less viability, hits mostly cytotoxic; 360,000 compounds, 1.6% hits; AID 686970, 2013;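 further: NT is the 2HG producing partner of a matched IDH1 knockdown line; 0% = DMSO-treated cells and -100% = media-only wells without cells; nearly all actives have a fitted effect of over 55% in size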
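750 cells/well, RPMI + 5% FBS; 2 h settle, compound pin-transfer, 48 h at 37 degrees C. CellTiter-Glo 10 min RT, luminescence. Normalized to DMSO and media-only wells.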
KB-V1 MDR tox: qHTS assay for MDR1-selective chemotherapeutics: Primary screen using the drug-selected MDR subline cells KB-V1. Potency, µM (series often up to 46.1 µM), usual class: cytotoxic. KB-V1 MDR cells viability, CellTiter-Glo, 72 h. AID 1347076, 2019. 400,000 compounds, 3.4% hits; further: on the % scale 0 is the no-effect control and ±100 the full control effect; nearly all actives have a fitted effect of over 60% in size
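In this primary screen, KB-V1 cells overexpressing P-gp are incubated with library compounds (lowest to highest concentration) for 72 h at 37 degrees C before a luminescent ATP viability read.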
* hit, by the source's call; i = inactive; ? = inconclusive; nt = not tested or not shown; ! = not confirmed by another sample. The call rests on the fitted dose curve; in most records, active means well fitted curve in the direction sought with a large enough effect; inconclusive means small, poorly fitted or top-dose-only effect, or another doubt; inactive means no such curve, though single readings can be large; an effect the other way counts as inactive or inconclusive. Potency means the concentration at half of the fitted maximal effect.

SMILES | HT1080 IDH1KD tx | ATXN2 expr inh | KB-3-1 tox | S2 tox | HT1080-NT tox | KB-V1 MDR tox
COc1ccc(Nc2cnn(-c3nc4ccccc4s3)c(=O)c2Cl)cc1 | ? | -17% | ? | nt | ? | 21µM*
CCCCNC(=O)CN1CCN(c2ncc(NC(=O)c3ccc(Cl)cc3)cc2C(=O)O)CC1 | nt | 8% | i | i | nt | i
Oc1ccc(N2CCN(c3ncnc4sc(-c5ccccc5)cc34)CC2)cc1 | ? | ? | i | i | 13µM* | ?
CC(=O)c1ccc(OCCCC(=O)Nc2ccc(Cl)c(S(=O)(=O)N3CCOCC3)c2)cc1 | -17% | nt | ? | i | -5% | i
Cc1cccc(NC(=O)CC(=O)Nc2cccc(C)c2)c1 | -14% | -5% | i | ? | -10% | i
COc1cc(Br)ccc1C1C(C(=O)Nc2ccc(C)cc2C)=C(C)Nc2nnnn21 (centres undefined) | nt | ? | i | ? | nt | i
O=C(/C=C/c1ccc(F)cc1)c1ccc(N2CCOCC2)cc1 | 5% | 16% | i | i | -2% | i
Cc1ccc(OCC(=O)N(c2ccc(C)cc2)S(=O)(=O)c2ccc(Cl)cc2)cc1 | nt | 13% | ? | i | nt | ?
O=C1C(Cl)=C(NS(=O)(=O)c2ccc([N+](=O)[O-])cc2)C(=O)c2ccccc21 | ? | 18µM* | ? | 40µM* | ? | ?
CCCCCCCCNC(=O)/C(C#N)=C/c1ccccc1[N+](=O)[O-] | -17% | -14% | ? | i | -19% | 16µM*
CCN(CC)CCCNc1ccc2ncn3c4ccc(O)cc4c(=O)c1c23 | ? | ? | 23µM* | ? | -24% | ?
CN(C)CCNc1cccc2sc3ccc(O)cc3c(=O)c12 | 12µM* | 18µM* | 16µM* | i | 9.2µM* | 23µM*
CCn1c(=O)cc(SCC(=O)N2CCOCC2)c2ccccc21 | -29% | 17% | i | i | 0% | ?
CC1CC(C)CN(C(=O)Cn2c(SCC(=O)N3CCc4ccccc4C3)nc3ccccc32)C1 (centres undefined) | -8% | -11% | i | ? | -23% | i
CCOC(=O)c1ccc(Nc2cc(C)nc(-c3ccccc3)n2)cc1 | 18µM* | nt | i | i | 16µM* | ?
S=c1[nH]nc(-c2ccc3ccccc3n2)n1-c1ccccc1 | -5% | -2% | i | i | -3% | 23µM*
CNC(=O)CSc1nc(N)c2c3c(sc2n1)CCC3 | -23% | 24% | i | i | 11% | 21µM*
CCN1CCN(Cc2ccc(NC(=O)c3cc(NC(=O)c4cncc(-c5ccc(C#N)cc5)c4)cc(OC)c3)cc2C(F)(F)F)CC1 | ? | 25µM*! | ? | 16µM* | ? | i
CC(C)(C)c1ccc(CSc2nnc(-c3ccccn3)n2Cc2ccco2)cc1 | ? | ? | ? | i | ? | i
CC(C)N(C)c1ncnc2c1ncn2[C@H]1CN(Cc2ccncc2)C[C@@H](CO)O1 | 1% | 8% | i | i | 3% | i
CCCCCc1cc(=O)oc2c(C(CCN3CCCC3)c3ccc(N(C)C)cc3)c(OC)cc(OC)c12 (centres undefined) | -24% | ? | ? | 32µM* | -20% | i
CCOC(=O)c1sc2nc(CSc3ccccc3)nc(N3CCC(C(N)=O)CC3)c2c1C | 23µM* | ? | i | ? | ? | ?
O=c1c2ccccc2nc(COc2ccccc2)n1/N=C/c1c[nH]c2ccccc12 | 14% | -4% | i | ? | 16% | ?

Compound activity (PubChem)
